# Inconclusive results are not listed. A call without a number means that no potency is given here. The source made the active and inactive calls. Unless noted, calls come from the whole dose curve; as a rule, active = well fitted curve in either direction with a large enough effect (not every such curve was filed as active); inconclusive = small, poorly fitted or top-dose-only effect, or another doubt; inactive = flat fitted curve, though single readings scatter.
# Legend:
# [1] = target: Mitogen-activated protein kinase 10 (Mus musculus) (UniProt Q61831); experiment: JNK3 AlphaScreen Assay (AID 530);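 note: kinase came from lysate of stimulated human HepG2 cells; signal reports phosphorylation of biotinylated GST-cJun 1-79 at Ser73 with 10 µM ATP; series mostly up to about 57 µM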
# Summary of the method: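 Kinase buffer: 20 mM Tris-HCl pH 7.6, 10 mM MgCl2, 1 mM DTT, 0.1 mM Na3VO4, 0.01% Tween-20; ATP 10 uM. Substrate biotin-GST-cJun(1-79), enzyme from activated HepG2 lysates. Detection by Ser73 phospho-antibody AlphaScreen.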
# [2] = target: 3',5'-cyclic-AMP phosphodiesterase 4B (Homo sapiens) (UniProt Q07343); experiment: qHTS Assay for Inhibitors of PDE-IV (AID 607; active = well fitted activation curve with a large enough effect in the main read-out, with a control signal flat, not every such curve was filed as active)
# Summary of the method: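 ACTOne HEK293 cells carry a modified cAMP-gated CNG channel and express endogenous PDE4; plated 1000 cells/well, compounds up to 22.9 uM final. Membrane-potential dye fluorescence (ex 535/em 590) was read; parental cells received 10 uM forskolin + 100 uM RO 20-1724.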
# [3] = target: Cytochrome P450 3A4 (Homo sapiens) (UniProt P08684); experiment: qHTS Assay for Inhibitors and Substrates of Cytochrome P450 3A4 (AID 884; active = well fitted curve in the direction sought with a large enough effect; an effect the other way counts as inactive or inconclusive; note: potency is the fitted concentration of half-maximal effect; nearly all actives have a fitted effect of over 50% in size)
# Summary of the method: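 Luminescent readout of luciferin produced by CYP3A4 (20 nM) dealkylation of Luciferin-PPXE, 25 uM (its KM). NADPH-driven reaction ran 60 min at RT after 10 min compound preincubation; data scaled to 57 uM ketoconazole as 100% inhibition.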
# [4] = target: Cytochrome P450 3A4 (Homo sapiens) (UniProt P08684); experiment: qHTS Assay for Activators of Cytochrome P450 3A4 (AID 885; active = well fitted curve in the direction sought with a large enough effect; an effect the other way counts as inactive or inconclusive; note: nearly all actives have a fitted effect of over 65% in size)
# Summary of the method: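 CYP3A4 activity: Luciferin-PPXE O-dealkylation, 25uM substrate, 200mM KPO4, RT throughout. Read-out is luciferase luminescence; higher values reflect activation.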
# [5] = target: Cytochrome P450 2C19 (Homo sapiens) (UniProt P33261); experiment: qHTS Assay for Inhibitors and Substrates of Cytochrome P450 2C19 (AID 899; active = well fitted curve in the direction sought with a large enough effect; an effect the other way counts as inactive or inconclusive; note: potency is the fitted concentration of half-maximal effect; nearly all actives have a fitted effect of over 60% in size)
# Summary of the method: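 Luminescence readout of luciferin formed from 10uM Luciferin-H EGE (KM level) by 5 nM CYP2C19 in 50mM KPO4. 60 min NADPH-driven reaction at 37C after 10 min compound preincubation; data scaled to 57uM ketoconazole inhibition.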
# Sequence of Cytochrome P450 3A4 (Homo sapiens) (P08684 whole entry, looked up): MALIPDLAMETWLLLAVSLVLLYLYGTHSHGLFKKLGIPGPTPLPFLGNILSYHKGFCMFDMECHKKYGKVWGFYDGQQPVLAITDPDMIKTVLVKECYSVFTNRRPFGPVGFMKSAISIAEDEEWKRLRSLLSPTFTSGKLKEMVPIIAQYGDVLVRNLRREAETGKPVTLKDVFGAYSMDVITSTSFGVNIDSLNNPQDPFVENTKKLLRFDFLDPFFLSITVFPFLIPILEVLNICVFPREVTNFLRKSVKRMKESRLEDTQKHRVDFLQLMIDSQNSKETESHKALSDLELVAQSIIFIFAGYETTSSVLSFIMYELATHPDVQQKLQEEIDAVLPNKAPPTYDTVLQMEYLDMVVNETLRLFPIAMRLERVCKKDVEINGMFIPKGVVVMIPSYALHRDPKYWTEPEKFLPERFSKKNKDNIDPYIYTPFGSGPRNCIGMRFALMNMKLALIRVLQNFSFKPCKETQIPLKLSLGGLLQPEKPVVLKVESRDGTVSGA
# Sequence of 3',5'-cyclic-AMP phosphodiesterase 4B (Homo sapiens) (Q07343 whole entry, looked up): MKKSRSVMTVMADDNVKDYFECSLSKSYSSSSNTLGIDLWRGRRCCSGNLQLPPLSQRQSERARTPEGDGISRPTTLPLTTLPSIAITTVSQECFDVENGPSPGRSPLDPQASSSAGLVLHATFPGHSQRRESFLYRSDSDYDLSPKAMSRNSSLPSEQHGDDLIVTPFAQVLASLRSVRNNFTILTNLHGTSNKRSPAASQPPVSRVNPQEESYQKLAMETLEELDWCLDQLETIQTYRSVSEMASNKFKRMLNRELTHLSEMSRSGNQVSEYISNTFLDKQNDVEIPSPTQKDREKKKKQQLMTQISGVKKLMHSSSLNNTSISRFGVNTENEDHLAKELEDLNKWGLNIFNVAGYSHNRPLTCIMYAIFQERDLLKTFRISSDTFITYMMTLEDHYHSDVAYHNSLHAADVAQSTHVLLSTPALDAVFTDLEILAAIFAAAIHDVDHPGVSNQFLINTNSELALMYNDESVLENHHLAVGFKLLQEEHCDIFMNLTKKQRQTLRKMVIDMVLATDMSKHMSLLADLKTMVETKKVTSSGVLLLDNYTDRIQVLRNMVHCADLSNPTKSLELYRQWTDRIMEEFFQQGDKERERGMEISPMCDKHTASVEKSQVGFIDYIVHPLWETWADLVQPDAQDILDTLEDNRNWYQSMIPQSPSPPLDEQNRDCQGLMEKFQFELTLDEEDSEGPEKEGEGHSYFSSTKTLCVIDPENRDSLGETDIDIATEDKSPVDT
# Sequence of Cytochrome P450 2C19 (Homo sapiens) (P33261 whole entry, looked up): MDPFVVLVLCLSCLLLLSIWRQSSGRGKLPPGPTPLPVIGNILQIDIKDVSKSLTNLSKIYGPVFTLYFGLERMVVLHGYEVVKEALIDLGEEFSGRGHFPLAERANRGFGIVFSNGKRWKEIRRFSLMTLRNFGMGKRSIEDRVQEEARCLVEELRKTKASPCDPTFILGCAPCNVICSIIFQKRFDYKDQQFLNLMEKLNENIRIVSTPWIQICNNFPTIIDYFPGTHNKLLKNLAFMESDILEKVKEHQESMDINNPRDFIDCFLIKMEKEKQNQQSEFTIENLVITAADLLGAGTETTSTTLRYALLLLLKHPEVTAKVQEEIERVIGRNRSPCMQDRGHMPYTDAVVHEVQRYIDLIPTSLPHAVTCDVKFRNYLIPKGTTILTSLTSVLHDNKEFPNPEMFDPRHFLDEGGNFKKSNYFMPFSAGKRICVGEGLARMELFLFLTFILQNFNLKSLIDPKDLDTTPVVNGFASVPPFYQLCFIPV
smiles,measurement,setting,value
COC(=O)[C@@H]1C[C@H]1[C@@H](NC(C)=O)c1ccccc1,outcome,[1],inactive
same,outcome,[2],inactive
COC(=O)Cn1c(C(=O)N2CCCC2)cc2c1C[C@H]1CN(C(=O)c3ccccc3)[C@@](Cc3ccccc3)(C(=O)OC)[C@@H]21,outcome,[1],inactive
COC(=O)[C@@]1(Cc2ccccc2)[C@H]2c3cc(C(=O)N(C)C)n(Cc4ccccn4)c3C[C@H]2CN1C(=O)c1ccccc1,outcome,[1],inactive
same,outcome,[2],inactive
COC(=O)[C@@]1(Cc2ccc(OC)cc2)[C@H]2c3cc(C(=O)N(C)C)n(CCc4ccccn4)c3C[C@H]2CN1C(=O)c1ccccc1,outcome,[1],inactive
same,outcome,[2],inactive
COC(=O)[C@@]1(Cc2ccc(F)cc2)[C@H]2c3cc(C(=O)N(C)C)n(Cc4ccc(S(C)(=O)=O)cc4)c3C[C@H]2CN1C(=O)c1ccccc1,outcome,[1],inactive
same,outcome,[2],inactive
COc1ccc(CNC(=O)[C@H](C)[C@H]2C[C@]2(C)[C@H](NC(=O)OCc2ccccc2)c2ccccc2)cc1OC,outcome,[1],inactive
same,outcome,[2],inactive
C[C@@H](C(=O)Nc1ccc2ccccc2c1)[C@@H]1C[C@@]1(C)[C@@H](NC(=O)c1cccnc1)c1ccccc1,outcome,[1],inactive
same,outcome,[2],inactive
C[C@@H](C(=O)Nc1ccc2ccccc2c1)[C@H]1C[C@]1(C)[C@H](NC(=O)c1ccccc1)c1ccccc1,outcome,[1],inactive
same,outcome,[2],inactive
COC(=O)[C@@]1(Cc2ccc(F)cc2)[C@H]2c3cc(C(=O)N4CCCC4)n(CC4CC4)c3C[C@H]2CN1C(=O)c1ccccc1,outcome,[1],inactive
same,outcome,[2],inactive
COC(=O)[C@@]1(Cc2ccccc2)[C@H]2c3cc(C(=O)N(C)C)n(CCO)c3C[C@H]2CN1C(=O)c1ccccc1,outcome,[1],inactive
same,outcome,[2],inactive
COC(=O)[C@@]1(Cc2ccc(OC)cc2)[C@H]2c3cc(C(=O)N4CCCC4)n(Cc4cc(F)c(F)c(F)c4)c3C[C@H]2CN1C(=O)c1ccccc1,outcome,[1],inactive
same,outcome,[2],inactive
COC(=O)[C@@]1(Cc2ccc(OC)cc2)[C@H]2c3cc(C(=O)N(C)C)n(CCc4ccc(O)c(OC)c4)c3C[C@H]2CN1C(=O)c1ccccc1,outcome,[1],inactive
same,outcome,[2],inactive
O=C(NCC1CC1)[C@@H]1C[C@H]1[C@@H](NP(=O)(c1ccccc1)c1ccccc1)c1ccccc1,outcome,[1],inactive
same,outcome,[2],inactive
COC(=O)[C@@]1(Cc2ccc(OC)cc2)[C@H]2c3cc(C(=O)N(C)C)n(CCc4c[nH]c5ccc(O)cc45)c3C[C@H]2CN1C(=O)c1ccccc1,outcome,[1],inactive
same,outcome,[2],inactive
COC(=O)[C@@]1(Cc2ccc(F)cc2)[C@H]2c3cc(C(=O)N(C)C)n(Cc4ccc(O)c(OC)c4)c3C[C@H]2CN1C(=O)c1ccccc1,outcome,[1],inactive
same,outcome,[2],inactive
CC(C)c1ccc2c([Si](C)(C)C)c3c(nc2c1)-c1cccc(=O)n1C3,outcome,[1],inactive
same,outcome,[2],inactive
COC(=O)[C@@]1(Cc2ccc(F)cc2)[C@H]2c3cc(C(=O)N(C)C)n(CCc4ccccn4)c3C[C@H]2CN1C(=O)c1ccccc1,outcome,[1],inactive
same,outcome,[2],inactive
C[C@@H](C(=O)Nc1ccc2ccccc2c1)[C@H]1C[C@]1(C)[C@H](NC(=O)c1cccnc1)c1ccccc1,outcome,[1],inactive
same,outcome,[2],inactive
COC(=O)[C@@]1(Cc2ccccc2)[C@@H]2[C@@H](CC(=O)[C@H]2CC(=O)C(=O)N(C)C)CN1C(=O)c1ccccc1,outcome,[1],inactive
same,outcome,[2],inactive
COC(=O)[C@@]1(Cc2ccc(F)cc2)[C@H]2c3cc(C(=O)N4CCCC4)n(C[C@H](O)CO)c3C[C@H]2CN1C(=O)c1ccccc1,outcome,[1],inactive
same,outcome,[2],inactive
Cc1ccc(CNC(=O)[C@@H]2C[C@H]2[C@@H](NP(=O)(c2ccccc2)c2ccccc2)c2ccccc2)o1,outcome,[1],inactive
same,outcome,[2],inactive
COC(=O)[C@@]1(Cc2ccc(F)cc2)[C@H]2c3cc(C(=O)N(C)C)n(CCO)c3C[C@H]2CN1C(=O)c1ccccc1,outcome,[1],inactive
same,outcome,[2],inactive
COC(=O)[C@@]1(Cc2ccc(OC)cc2)[C@H]2c3cc(C(=O)N4CCCC4)n(Cc4ccc(O)c(OC)c4)c3C[C@H]2CN1C(=O)c1ccccc1,outcome,[1],inactive
same,outcome,[2],inactive
COC(=O)[C@@]1(Cc2ccccc2)[C@H]2c3cc(C(=O)N(C)C)n(Cc4ccc(S(C)(=O)=O)cc4)c3C[C@H]2CN1C(=O)c1ccccc1,outcome,[1],inactive
same,outcome,[2],inactive
COC(=O)[C@@]1(Cc2ccc(OC)cc2)[C@H]2c3cc(C(=O)N4CCCC4)n(CCN4CNCC4=O)c3C[C@H]2CN1C(=O)c1ccccc1,outcome,[1],inactive
same,outcome,[2],inactive
O=C(N[C@@H](c1ccccc1)[C@@H]1C[C@H]1C(=O)NCc1ccccc1)OCc1ccccc1,outcome,[1],inactive
same,outcome,[2],inactive
COC(=O)[C@@]1(Cc2ccc(F)cc2)[C@H]2c3cc(C(=O)N(C)C)n(Cc4nc5ccccc5[nH]4)c3C[C@H]2CN1C(=O)c1ccccc1,outcome,[1],inactive
same,outcome,[2],inactive
C[C@@H](C(=O)Nc1ccc2ccccc2c1)[C@H]1C[C@]1(C)[C@H](NS(=O)(=O)c1ccccc1)c1ccccc1,outcome,[1],inactive
same,outcome,[2],inactive
COC(=O)[C@@]1(Cc2ccc(OC)cc2)[C@H]2c3cc(C(=O)N4CCCC4)n(Cc4cc(C)n(C)n4)c3C[C@H]2CN1C(=O)c1ccccc1,outcome,[1],inactive
same,outcome,[2],inactive
O=C(NCc1ccccn1)[C@@H]1C[C@H]1[C@@H](NP(=O)(c1ccccc1)c1ccccc1)c1ccccc1,outcome,[1],inactive
same,outcome,[2],inactive
COc1ccc(NC(=O)CCCCC#Cc2ccccc2)cc1,outcome,[1],inactive
same,outcome,[2],inactive
Cc1ccc(CNC(=O)[C@H]2C[C@@H]2[C@H](NP(=O)(c2ccccc2)c2ccccc2)c2ccccc2)o1,outcome,[1],inactive
same,outcome,[2],inactive
COC(=O)[C@@]1(Cc2ccc(OC)cc2)[C@H]2c3cc(C(=O)N(C)C)n(CCF)c3C[C@H]2CN1C(=O)c1ccccc1,outcome,[1],inactive
same,outcome,[2],inactive
COC(=O)[C@@]1(Cc2ccc(OC)cc2)[C@H]2c3cc(C(=O)N4CCCC4)n(Cc4ccc(C)c(F)c4F)c3C[C@H]2CN1C(=O)c1ccccc1,outcome,[1],inactive
same,outcome,[2],inactive
O=C(NCc1ccccn1)[C@H]1C[C@@H]1[C@H](NP(=O)(c1ccccc1)c1ccccc1)c1ccccc1,outcome,[1],inactive
same,outcome,[2],inactive
COC(=O)[C@@]1(Cc2ccc(F)cc2)[C@H]2c3cc(C(=O)N(C)C)n(Cc4ccccn4)c3C[C@H]2CN1C(=O)c1ccccc1,outcome,[1],inactive
same,outcome,[2],inactive
Cc1ccc(CNC(=O)[C@H](C)[C@@H]2C[C@@]2(C)[C@@H](NC(=O)OCc2ccccc2)c2ccccc2)c(F)c1F,outcome,[1],inactive
same,outcome,[2],inactive
COC(=O)[C@@]1(Cc2ccc(F)cc2)[C@H]2c3cc(C(=O)N(C)C)n(Cc4ccsc4Br)c3C[C@H]2CN1C(=O)c1ccccc1,outcome,[1],inactive
same,outcome,[2],inactive
COC(=O)[C@@]1(Cc2ccc(OC)cc2)[C@H]2c3cc(C(=O)N(C)C)n(Cc4ccccn4)c3C[C@H]2CN1C(=O)c1ccccc1,outcome,[1],inactive
same,outcome,[2],inactive
COC(=O)[C@@]1(Cc2ccc(OC)cc2)[C@H]2c3cc(C(=O)N(C)C)n(Cc4ccc(Cl)c(C(F)(F)F)c4)c3C[C@H]2CN1C(=O)c1ccccc1,outcome,[1],inactive
same,outcome,[2],inactive
C[C@@H](C(=O)NCc1ccccc1)[C@@H]1C[C@@]1(C)[C@@H](NC(=O)OCc1ccccc1)c1ccccc1,outcome,[1],inactive
same,outcome,[2],inactive
C[C@@H](C(=O)Nc1ccc2ccccc2c1)[C@@H]1C[C@@]1(C)[C@@H](NC(=O)c1ccccc1)c1ccccc1,outcome,[1],inactive
same,outcome,[2],inactive
C[C@@]1(C(NS(=O)(=O)c2cccc3cccnc23)c2ccc(-c3ccccc3)cc2)C[C@H]1C1CCCCC1 (some centres not stated),outcome,[1],inactive
same,outcome,[2],inactive
COC(=O)Cn1c(C(=O)N(C)C)cc2c1C[C@H]1CN(C(=O)c3ccccc3)[C@@](Cc3ccc(OC)cc3)(C(=O)OC)[C@@H]21,outcome,[1],inactive
same,outcome,[2],inactive
COC(=O)[C@@]1(Cc2ccc(F)cc2)[C@H]2c3cc(C(=O)N(C)C)n(Cc4cc(C)n(C)n4)c3C[C@H]2CN1C(=O)c1ccccc1,outcome,[1],inactive
same,outcome,[2],inactive
COC(=O)[C@@]1(Cc2ccccc2)[C@H]2c3cc(C(=O)N(C)C)n(Cc4ccccc4)c3C[C@H]2CN1C(=O)c1ccccc1,outcome,[1],inactive
same,outcome,[2],inactive
COC(=O)[C@@]1(Cc2ccccc2)[C@H]2c3cc(C(=O)N(C)C)n(Cc4cc(C)n(C)n4)c3C[C@H]2CN1C(=O)c1ccccc1,outcome,[1],inactive
same,outcome,[2],inactive
CCC/C=C(\CCC)C(NC(=O)OCC(C)C)c1ccccc1 (configuration not stated),outcome,[1],inactive
same,outcome,[2],inactive
COC(=O)[C@@]1(Cc2ccccc2)[C@H]2c3cc(C(=O)N(C)C)n(Cc4nc5ccccc5[nH]4)c3C[C@H]2CN1C(=O)c1ccccc1,outcome,[1],inactive
same,outcome,[2],inactive
Cc1cc(CNC(=O)[C@H](C)[C@H]2C[C@]2(C)[C@H](NC(=O)OCc2ccccc2)c2ccccc2)nn1C,outcome,[1],inactive
same,outcome,[2],inactive
COC(=O)[C@@]1(Cc2ccccc2)[C@H]2c3cc(C(=O)N(C)C)n(C[C@H](O)CO)c3C[C@H]2CN1C(=O)c1ccccc1,outcome,[1],inactive
same,outcome,[2],inactive
C[C@@H](C(=O)Nc1ccc2ccccc2c1)[C@@H]1C[C@@]1(C)[C@@H](NS(=O)(=O)c1ccccc1)c1ccccc1,outcome,[1],inactive
same,outcome,[2],inactive
COC(=O)[C@@]1(Cc2ccc(OC)cc2)[C@H]2c3cc(C(=O)N4CCCC4)n(Cc4nc5ccccc5[nH]4)c3C[C@H]2CN1C(=O)c1ccccc1,outcome,[1],inactive
same,outcome,[2],inactive
same,Potency,[3],2 µM (active)
same,Potency,[4],inactive
CCC/C=C(\CCC)C(NS(C)(=O)=O)c1ccccc1 (configuration not stated),outcome,[1],inactive
same,outcome,[2],inactive
same,Potency,[4],inactive
same,Potency,[5],7.94 µM (active)
C[C@H](CO)NC(=O)[C@H](C)[C@H]1C[C@]1(C)[C@H](NC(=O)OCc1ccccc1)c1ccccc1,outcome,[1],inactive
same,outcome,[2],inactive
same,Potency,[3],3.98 µM (active)
same,Potency,[4],inactive
same,Potency,[5],0.631 µM (active)
COC(=O)[C@@]1(Cc2ccc(F)cc2)[C@H]2c3cc(C(=O)N4CCCC4)n(Cc4cc(F)cc5c4OCOC5)c3C[C@H]2CN1C(=O)c1ccccc1,outcome,[1],inactive
same,outcome,[2],inactive
COCCNC(=O)[C@H](C)[C@H]1C[C@]1(C)[C@H](NC(=O)OCc1ccccc1)c1ccccc1,outcome,[1],inactive
same,outcome,[2],inactive
same,Potency,[3],3.16 µM (active)
same,Potency,[4],inactive

# Reference: PubChem BioAssay (NCATS)
